# A selection: hits, their analogues and other compounds. The true share with any hit is near 4%.
# Peg3 prom inh = Peg3 promoter-driven luciferase inhibitors, primary screen, cell-based, HeLa, luciferase luminescence; HeLa PEG-Prom luciferase reporter, overnight; actives 1.7% (n = 360,000); inhibition, % at 20 µM; AID 588405, 2011;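 active means inhibition of at least 50% at 20 µM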
# KKLEB cytotox = cytotoxicity in KKLEB CF airway cells, primary screen, cytotoxicity control for CF NF-kB inhibitor project, cell-based, uHTS, fluorescence assay plates; KKLEB CF airway cells viability, ATPlite luminescence, overnight; stronger effect = lower value; cells stimulated with P. aeruginosa culture filtrate; activity change (cytotoxicity), % at 5 µM; actives 0.36% (n = 360,000);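 active means corrected activity change at or below -50% at 5 µM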
# CF NFkB inh = inhibitors of PAF-induced NF-kB signaling, primary screen, cell-based, GFP fluorescence, uHTS; inhibition, % at 5 µM; actives 0.86% (n = 360,000); AID 588850, 2011; KKLEB NF-kB-GFP reporter, GFP fluorescence overnight;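 active means at least 50% inhibition at 5 µM, scaled per plate between neutral and stimulator controls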;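 further: PAF is a Pseudomonas aeruginosa culture filtrate used as stimulus; plate controls were PAF-stimulated DMSO wells for no effect and unstimulated DMSO wells for full effect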
# TROY NFkB inh = inhibitors of TROY-driven NF-kB signaling, primary screen, Q293 LMP1-TROYcd cells, NF-kB luciferase, uHTS | inhibition, % at 10 µM | Q293 LMP1-TROYcd NF-kB luciferase reporter, 4 h | actives 0.98% (n = 360,000) | AID 1347056, 2019;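 active means compounds whose plate-normalised and pattern-corrected inhibition of the luciferase reporter signal at the single screening dose is 50% or more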
# HIF-2a inh = HIF-2a reporter inhibitors, primary screen, luminescence, 786-0 RCC cells. 786-0 RCC cells HIF-2a reporter, luciferase luminescence, overnight. inhibition, % at 18.8 µM. actives 0.72% (n = 360,000);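 active means inhibition of the luminescence signal of 40% or more relative to plate controls, in a single-dose primary screen at 18.75 µM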
# TWEAK Fn14 block = inhibitors of TWEAK-Fn14 signaling, primary screen, luciferase reporter cells, uHTS. TWEAK-stimulated Fn14 reporter cells, luciferase luminescence, 8 h. inhibition, % at 10 µM. actives 2% (n = 360,000). AID 1159606, 2016; in the data active means inhibition above about 50%
# An asterisk follows results filed as active; . = no result given.
SMILES,Peg3 prom inh,KKLEB cytotox,CF NFkB inh,TROY NFkB inh,HIF-2a inh,TWEAK Fn14 block
COc1cc(/C=C2/SC(=Nc3ccc(O)cc3)NC2=O)ccc1O,-56.6,3.2,71.3*,40.1,13.1,60.3*
C=CCNc1ncnc2c1[nH]c1ccc(Cl)cc12,-197.6,6.1,-17.8,-1.1,-263.4,16.7
Cc1cc(C(=O)CCl)c(C)n1-c1c(C)n(C)n(-c2ccccc2)c1=O,59.5*,6.4,39.3,2.7,18.1,23.9
COc1ccc(/C=C2\SC(=S)N(CCC(=O)N3CCCCC3)C2=O)cc1,50.1*,0.1,12.2,13.8,75.8*,50.5*
COc1ccc(C(=O)Nc2nnc(SCC(=O)Nc3ccc(NC(C)=O)cc3)s2)c(OC)c1,-261.9,-22.9,16.3,25.1,-205.1,10.8
COc1cccc(/C=C(\C#N)c2nc3ccccc3[nH]2)c1OCC(=O)O,-33.3,-0.4,11.8,-7.8,-116.6,99.0*
COC1=CC(=O)c2ccccc2C1=O,24.3,-28.7,91.4*,-5.6,28.6,20.6
CCn1cc([N+](=O)[O-])c(C(=O)Nc2ccn(C34CC5CC(CC(C5)C3)C4)n2)n1,5.7,8.6,9.0,-4.0,16.6,1.9
CCC(=O)OCC(=O)c1c(N)n(Cc2ccccc2)c(=O)n(C)c1=O,5.7,-4.1,-3.8,9.4,2.5,-12.7
O=C1c2ccccc2C(=O)N1CCc1ccccn1,2.6,9.4,12.9,-5.3,-40.2,2.8
COc1cc2c(cc1OC)C(=O)C(Br)CC2 (stereo not drawn),65.3*,-16.1,69.5*,15.0,8.1,15.6
Cc1ccc(NC(=O)Nc2nnc(-c3ccccc3)o2)cc1,-147.3,-3.0,-5.1,-45.2,-150.7,-16.4
O=C(O)c1ccccc1C1Nc2ccccc2C(=O)N1CCCN1CCOCC1 (stereo not drawn),9.5,-12.1,9.1,6.5,6.4,5.1
C/C(N)=C(/C#N)C(=O)CSc1nnc(-c2ccccc2Br)o1,-229.5,4.3,-7.0,16.5,-180.8,73.5*
O=c1c2cc(NC(=S)NCCCN3CCC(Cc4ccccc4)CC3)ccc2nc2n1CCCCC2,94.0*,-18.8,23.6,18.4,10.2,-4.0
CC1(C)CC(=O)C=C(Nc2ccc(OCC(F)(F)C(F)F)cc2)C1,8.7,1.9,-0.9,-11.9,-7.0,-4.2
O=C(CSc1ncccc1-c1nc2ccccc2[nH]1)NC1CC1,-2.3,2.1,-2.3,55.3*,-30.4,52.8*
O=C(/C=C/Nc1ccc(F)cc1F)c1ccco1,-12.9,-57.6*,-10.0,-13.4,-72.9,72.6*
Cc1cc(C(=O)COC(=O)C2COc3ccccc3O2)c(C)n1CC1CCCO1 (stereo not drawn),11.7,2.8,-2.5,-14.3,2.1,14.9
Cc1ccc2c(c1)c(C1=c3ccccc3=NC1=O)c(O)n2C,21.2,-14.6,52.9*,28.4,42.3*,29.4
CN(C)CCCNc1nc2cc(-c3ccc(F)cc3)sc2c(=O)n1C,90.4*,-6.9,-4.1,-18.9,-41.1,-48.0
COc1cccc(CNc2nc3cc(-c4cccc(C(F)(F)F)c4)sc3c(=O)n2C)c1OC,6.7,-8.3,8.6,10.1,-16.1,37.8
Cc1nnc(N(CCC#N)CCC#N)s1,12.8,15.5,-8.7,.,11.6,84.8*
CC(OC(=O)CCCc1nc2ccccc2s1)C(=O)NC(N)=O (stereo not drawn),-5.2,11.6,-15.0,13.6,8.2,17.8
COc1ccc2c(c1OC)C(=O)OC2Nc1nc(-c2ccc([N+](=O)[O-])cc2)cs1 (stereo not drawn),-194.6,2.5,-7.6,-36.8,-112.9,11.3
SMILES,Peg3 prom inh,KKLEB cytotox,CF NFkB inh,TROY NFkB inh,HIF-2a inh,TWEAK Fn14 block
N=C1SCC(=O)N1c1ncc(Cc2ccccc2Cl)s1,24.8,4.3,4.6,48.0,-8.9,100.2*
CCOC(=O)Cn1cc(-c2ccccc2)nn1,5.1,1.4,-10.1,.,10.1,1.4
O=C(N/N=C1/C(=O)c2cccc3cccc1c23)c1ccc(Cl)cc1,-52.3,-7.1,-5.8,-36.2,-72.4,106.0*
COc1cc2ccc3c(CCN(C)C)cc(OC)c(OC)c3c2cc1OC,30.8,0.9,-1.3,-10.3,19.7,-8.3
C=CCOC(=O)C1=C(C)N=c2s/c(=C3\C(=O)N(CC(=O)O)c4ccccc43)c(=O)n2C1c1ccc(OC)cc1 (stereo not drawn),35.6,0.2,23.7,-4.1,12.7,58.5*
COc1cc(-c2nnc(NC(=O)CCS(=O)(=O)c3ccccc3)o2)cc(OC)c1OC,-55.6,2.6,2.7,-6.2,-10.4,3.5
O=C(Cc1csc(Nc2nc(=S)[nH]c3ccccc23)n1)NCc1cccc(Cl)c1,45.2,-28.7,14.9,8.7,3.4,-27.4
CC1Cc2ccccc2N1C(=S)NC(=O)c1ccco1 (stereo not drawn),-0.6,-0.4,-0.5,1.5,11.1,5.7
COc1ccc2[nH]c(=O)c(CN(Cc3cccs3)S(=O)(=O)c3cccc4nsnc34)cc2c1,65.9*,-52.9*,97.9*,23.8,-25.3,26.4
Cc1ccc(NC(=O)CC2Nc3ccccc3NC2=O)cc1Cl (stereo not drawn),-57.2,-51.8*,43.4,.,-201.0,5.7
Cc1ccc(C)c(N2N=C(C(=O)Nc3ccccc3N3CCOCC3)CCC2=O)c1,67.2*,-7.6,8.4,4.1,9.1,-5.8
CC(=O)Nc1ccc(NC2=Nc3ccccc3N3C2=Nc2c(c(C)nn2-c2ccccc2)C3c2ccccc2)cc1 (stereo not drawn),89.9*,14.7,2.7,27.1,-11.8,96.2*
CC(=O)OC(C)CS(=O)(=O)c1ccccc1 (stereo not drawn),-0.9,-13.1,4.2,1.6,9.8,-0.9
COc1ccc(-n2c(=O)c3c4c(sc3n(CC(=O)Nc3cc(C)[nH]n3)c2=O)CCCC4)c(OC)c1,28.0,-6.6,4.6,-6.5,22.3,1.0
C/C(=N\Nc1nc2c(s1)CCCC2)c1ccc(Cl)cc1,-105.2,-12.6,-7.1,31.3,-229.7,54.7*
COc1ccc2c(c1)C1(Nc3ccccc3-c3nc4ccccc4n31)C(=O)N2 (stereo not drawn),5.7,1.4,-0.3,-4.2,8.0,2.4
Cc1nc(N2CCN(Cc3ccccc3)CC2)nc2c1CCC2,12.4,-9.1,-15.5,12.2,10.2,60.2*
CCN1CCN(c2cc(C)c3cc(NC(=S)N4CCN(c5ccc(F)cc5)CC4)ccc3n2)CC1,88.5*,-9.0,20.3,26.3,16.2,-4.2
COc1ccc(C)cc1S(=O)(=O)Nc1ccc2c(c1)OCCO2,13.2,4.6,-9.4,-1.0,19.2,2.1

# Bioassay records deposited in PubChem by Sanford-Burnham Center for Chemical Genomics.
